Records with an inconclusive call do not appear. Active and inactive are the calls of the source. The calls were made as follows, unless noted: active = hit-call score of the fitted dose curve at least 0.9, where 1 is the maximum; inconclusive = response in the unintended direction; inactive = score below 0.9.
Legend:
[1] = Tanguay_ZF_120hpf_PFIN_legacy: (Legacy) Oregon State University Tanguay Lab 120 Hour Post-fertilization zebrafish Assay for Pectoral Fin Malformation (AID 2283648);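 also: each larva judged yes or no for fin defect by brightfield with dead larvae skipped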
Method in brief: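 5D WT zebrafish; pronase dechorionation 4 hpf; 1 embryo/well at 6 hpf; static exposure to 120 hpf, 28C, sealed, foil-covered; final DMSO 0.64% v/v; 5 uM trimethyltin chloride positive control; fin defect scored yes/no.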

[2] = Tanguay_ZF_120hpf_CFIN_legacy: (Legacy) Oregon State University Tanguay Lab 120 Hour Post-fertilization zebrafish Assay for Caudal Fin Malformation (AID 2283649)
Method in brief: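 Dechorionated 5D wild-type zebrafish, static exposure 6–120 hpf, 28C, sealed and dark, 0.64% v/v DMSO final. Binary fin-malformation call at 120 hpf, brightfield; gain of signal vs DMSO baseline.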

[3] = Tanguay_ZF_120hpf_PIG_legacy: (Legacy) Oregon State University Tanguay Lab 120 Hour Post-fertilization zebrafish Assay for Pigmentation Malformation (AID 2283650)
Method in brief: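 Pronase dechorionation at 4 hpf; embryos plated at 6 hpf, one per well; static exposure, sealed and foil-covered, 28C, to 120 hpf; pigmentation read by brightfield, binary; DMSO 0.64% baseline, 5uM trimethyltin chloride positive control.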

[4] = Tanguay_ZF_120hpf_CIRC_legacy: (Legacy) Oregon State University Tanguay Lab 120 Hour Post-fertilization zebrafish Assay for Circulatory Malformation (AID 2283651)
Method in brief: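 Read-out: presence or absence of circulatory malformation at 120 hpf, scored by brightfield microscopy, fitted in the gain-of-signal direction against DMSO baseline. Wild-type 5D larvae were exposed from 6 hpf after enzymatic chorion removal.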

[5] = Tanguay_ZF_120hpf_SWIM_legacy: (Legacy) Oregon State University Tanguay Lab 120 Hour Post-fertilization zebrafish Assay for Swim Bladder Malformation (AID 2283654);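 also: swim bladder malformation in each larva scored yes or no under brightfield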
Method in brief: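 Embryos lacking chorions were exposed individually and statically to test chemical from 6 to 120 hpf at 28C, with 0.64% DMSO as vehicle. At 120 hpf, swim bladder malformation was recorded as present or absent by brightfield microscopy.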

[6] = Tanguay_ZF_120hpf_NC_legacy: (Legacy) Oregon State University Tanguay Lab 120 Hour Post-fertilization zebrafish Assay for Notochord and Tail Malformation (AID 2283656)
Method in brief: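 Dechorionated Tropical 5D wild-type zebrafish embryos, one per well from 6 hpf, statically exposed to 120 hpf at 28C in 0.64% DMSO final. Notochord distortion scored present/absent by brightfield; dead embryos excluded.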

[7] = read-out: solute carrier (SLC22A6), SLC22A6 (gene 9356); experiment: LTEA_HepaRG_SLC22A6: Life Technologies and Expression Analysis (LTEA) Assay for solute carrier (SLC22A6) using HepaRG (AID 2283653; active = hit-call score of the fitted dose curve at least 0.9, where 1 is the maximum; inactive = score below 0.9); conditions: mRNA level, 48 h; actives raise or lower the signal
Method in brief: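 HepaRG, human liver line; 48 h chemical exposure; 8-pt half-log series from 100 uM in 0.5% DMSO, duplicate wells. Readout: TaqMan qRT-PCR of SLC22A6 mRNA, housekeeping-normalised; bidirectional curve fit vs DMSO baseline.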

[8] = read-out: solute carrier (SLC10A1), SLC10A1 (gene 6554); experiment: LTEA_HepaRG_SLC10A1: Life Technologies and Expression Analysis (LTEA) Assay for solute carrier (SLC10A1) using HepaRG (AID 2283657; active = hit-call score of the fitted dose curve at least 0.9, where 1 is the maximum; inactive = score below 0.9); conditions: mRNA level, 48 h; actives raise or lower the signal
Method in brief: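 Transcript levels were measured by qRT-PCR after human HepaRG cells received test chemical for 48 hours, up to 100 uM in half-log dilutions. Values come from bidirectional concentration-response fitting relative to 0.5% DMSO vehicle.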

[9] = Tanguay_ZF_120hpf_TRUN_legacy: (Legacy) Oregon State University Tanguay Lab 120 Hour Post-fertilization zebrafish Assay for Truncated Body (AID 2283655)
Method in brief: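 Whole-embryo zebrafish screen: dechorionated 5D embryos, static exposure 6–120 hpf, 28C, sealed foil-covered plates, 0.64% DMSO. Binary truncation call; gain of signal versus DMSO baseline.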

[10] = read-out: kallikrein-3 (KLK3), KLK3 (gene 354); experiment: LTEA_HepaRG_KLK3: Life Technologies and Expression Analysis (LTEA) Assay for kallikrein-3 (KLK3) using HepaRG (AID 2283652; active = hit-call score of the fitted dose curve at least 0.9, where 1 is the maximum; inactive = score below 0.9); conditions: mRNA level, 48 h; actives raise or lower the signal
Method in brief: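 Differentiated human HepaRG cells in serum-free induction medium exposed 48 h in duplicate, eight-point half-log series from 100 uM in 0.5% DMSO. KLK3 mRNA by qRT-PCR, normalised to ACTB, GAPDH, POLR2A; bidirectional fit versus DMSO.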

Measured: AC50

CCCN(CC)CC1COC2(CCC(C(C)(C)C)CC2)O1 (stereo unspecified)
inactive: [1] | [2] | [3] | [4] | [5]

CCN(CC)c1nc(C)cc(OP(=S)(OC)OC)n1
inactive: [1] | [2] | [3] | [5] | [6]

COC(=O)NC(=S)Nc1ccccc1NC(=S)NC(=O)OC
inactive: [1] | [2] | [3] | [5] | [6]

CN=C=S
inactive: [1] | [3] | [4] | [7] | [5] | [8]

CCOP(=S)(OCC)Oc1nc(Cl)n(C(C)C)n1
active: [8] 30.4 µM
not listed: [2] | [9] | [10]
inactive: all other assays above

N#Cc1c(Cl)cccc1Cl
not listed: [7] | [8] | [10]
inactive: all other assays above

CCOc1nc(F)cc2nc(S(=O)(=O)Nc3c(Cl)cccc3Cl)nn12
not listed: [7] | [8] | [10]
inactive: all other assays above

CNC(=O)N(C)c1nnc(C(C)(C)C)s1
inactive: [1] | [2] | [3] | [4] | [5] | [9]

CCOP(=O)(OCC)Oc1nc(Cl)c(Cl)cc1Cl
inactive: [1] | [2] | [3] | [4] | [5] | [6]

COC(=O)N(C(=O)N1CO[C@@]2(C(=O)OC)Cc3cc(Cl)ccc3C2=N1)c1ccc(OC(F)(F)F)cc1
inactive: [1] | [2] | [3] | [4] | [5] | [6]

COP(=S)(OC)Oc1ccc([N+](=O)[O-])c(C)c1
not listed: [7] | [8] | [10]
inactive: all other assays above

CC1(C)C(C=C(Cl)Cl)C1C(=O)OC(C#N)c1cccc(Oc2ccccc2)c1 (stereo unspecified)
active: [1] 0.994 µM
inactive: [2] | [3] | [4] | [5]

COC(=O)c1c(C(F)F)nc(C(F)(F)F)c(C2=NCCS2)c1CC(C)C
inactive: [1] | [2] | [3] | [4] | [5] | [6]

COc1ccc(-c2ccccc2)cc1NNC(=O)OC(C)C
inactive: [1] | [2] | [3] | [4] | [5] | [6]

CCNC(=O)NC(=O)C(C#N)=NOC
active: [1] 45.6 µM | [5] 53.2 µM
inactive: [2] | [4] | [9] | [6]

Cc1nc(N(C)C)nc(OC(=O)N(C)C)c1C
inactive: [1] | [3] | [4] | [5]

Nc1c(Cl)c(Cl)nc(C(=O)O)c1Cl
not listed: [2] | [5] | [9]
inactive: all other assays above

Cn1c(-c2ccccc2)cc(-c2ccccc2)[n+]1C
inactive: [1] | [2] | [3] | [4] | [5] | [6]

CS(=O)(=O)c1ccc(C(=O)C2C(=O)CCCC2=O)c([N+](=O)[O-])c1
inactive: [1] | [2] | [3] | [4] | [5] | [6]

CCCCOCN(C(=O)CCl)c1c(CC)cccc1CC
inactive: [1] | [2] | [3] | [6]

CCSC(=O)N1CCCCCC1
inactive: [1] | [2] | [3] | [4] | [5]

O=P(O)(O)CCCl
inactive: [1] | [2] | [3] | [4] | [5] | [6]

Clc1nc(Cl)nc(Nc2ccccc2Cl)n1
inactive: [1] | [2] | [4] | [9] | [6]

Cc1cc(C)nc(Nc2ccccc2)n1
inactive: [1] | [2] | [3] | [4] | [5] | [6]

N#CN=C1SCCN1Cc1ccc(Cl)nc1
inactive: [1] | [2] | [3] | [4] | [5] | [9]

Clc1cccc(C(Cl)(Cl)Cl)n1
inactive: [1] | [2] | [4] | [5] | [9] | [6]

CC(C)=CC1C(C(=O)OCc2coc(Cc3ccccc3)c2)C1(C)C (stereo unspecified)
inactive: [1] | [2] | [3] | [4] | [5]

CC(C)Oc1cccc(NC(=O)c2ccccc2C(F)(F)F)c1
active: [8] 74 µM
not listed: [6] | [9]
inactive: all other assays above

CS(=O)(=O)c1cc(C(F)(F)F)ccc1C(=O)c1cnoc1C1CC1
inactive: [1] | [3] | [4] | [5]

CCC(C)n1c(=O)[nH]c(C)c(Br)c1=O (stereo unspecified)
active: [8] 21 µM
not listed: [6] | [9]
inactive: all other assays above

O=C(Nc1ccccc1-c1ccc(Cl)cc1)c1cccnc1Cl
inactive: [1] | [3] | [4] | [5] | [9]

O=C1C2CC=CCC2C(=O)N1SC(Cl)(Cl)Cl (stereo unspecified)
inactive: [1] | [3] | [4] | [5] | [9]

— PubChem BioAssay (EPA / NIEHS)
